Drawing on PubChem BioAssay AID1645853 (Buhrlage Lab, Dana-Farber Cancer Institute and Novartis …, 2021), this text covers inhibition for 56 molecules.

About 2,000 (4.3%) of roughly 47,000 compounds were called active. The list comes from a sample in which actives are over-represented; it also holds similar structures and randomly drawn compounds. Values without a mark were called inactive. Rule as the data show it: active = inhibition above about 30%; inactive = the rest.

Chain of Ubiquitin carboxyl-terminal hydrolase 8 (Homo sapiens) (P40818 whole entry, looked up): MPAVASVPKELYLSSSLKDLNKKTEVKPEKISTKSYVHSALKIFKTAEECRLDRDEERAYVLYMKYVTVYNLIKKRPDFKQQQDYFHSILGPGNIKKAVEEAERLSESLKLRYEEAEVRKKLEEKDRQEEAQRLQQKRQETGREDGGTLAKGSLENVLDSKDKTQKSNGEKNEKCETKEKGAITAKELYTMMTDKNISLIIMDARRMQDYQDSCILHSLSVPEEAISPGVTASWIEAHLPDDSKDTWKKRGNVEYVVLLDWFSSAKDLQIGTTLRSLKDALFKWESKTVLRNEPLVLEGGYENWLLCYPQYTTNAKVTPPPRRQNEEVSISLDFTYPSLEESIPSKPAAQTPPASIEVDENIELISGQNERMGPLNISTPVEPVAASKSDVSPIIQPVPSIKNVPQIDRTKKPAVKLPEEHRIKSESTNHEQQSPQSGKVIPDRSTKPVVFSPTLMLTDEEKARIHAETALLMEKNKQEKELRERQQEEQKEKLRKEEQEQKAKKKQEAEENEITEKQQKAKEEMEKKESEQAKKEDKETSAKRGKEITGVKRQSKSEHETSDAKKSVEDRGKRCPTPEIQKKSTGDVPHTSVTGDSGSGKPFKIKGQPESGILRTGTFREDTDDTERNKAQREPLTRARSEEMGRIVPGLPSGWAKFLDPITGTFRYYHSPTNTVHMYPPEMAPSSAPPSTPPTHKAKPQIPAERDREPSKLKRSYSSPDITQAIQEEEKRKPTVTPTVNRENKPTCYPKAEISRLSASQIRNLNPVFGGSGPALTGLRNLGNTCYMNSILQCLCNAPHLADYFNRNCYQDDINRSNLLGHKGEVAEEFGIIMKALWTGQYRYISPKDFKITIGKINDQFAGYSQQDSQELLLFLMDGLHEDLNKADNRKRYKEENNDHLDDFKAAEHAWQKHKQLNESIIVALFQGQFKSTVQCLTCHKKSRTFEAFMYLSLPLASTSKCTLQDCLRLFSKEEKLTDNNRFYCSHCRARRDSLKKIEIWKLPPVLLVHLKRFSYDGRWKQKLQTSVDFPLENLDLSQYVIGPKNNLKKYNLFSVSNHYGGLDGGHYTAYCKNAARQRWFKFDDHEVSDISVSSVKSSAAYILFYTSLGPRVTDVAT

This assay addresses Ubiquitin carboxyl-terminal hydrolase 8 (Homo sapiens) (UniProt P40818). As to the kind of experiment: inhibitors of human USP8 deubiquitinase (AID 1645853). The conditions noted are these: purified USP8, Ub-rhodamine cleavage fluorescence, 30 min; at 20 µM; stronger effect = higher value.
The term inhibition denotes the drop in the measured response relative to a control, in per cent. On to `COc1ccc(C(=O)N2CCc3cc4ccccc4nc32)cc1OC`, for which the inhibition is -4.03%.
Take `CCC(=O)c1ccc(OCC(=O)Nc2ccc3nc(C)sc3c2)cc1`: the inhibition was -13%.
The same measure for `O=S(=O)(Nc1ccc(N2CCOCC2)cc1)c1cccc2cccnc12`: -35.6%.
Consider `N#Cc1ccc(NC(=O)COC(=O)c2ccc3ccccc3n2)cc1`, for which the inhibition is -17.7%.
The same measure for `CNC(=O)N1C[C@H]2C[C@H](C(=O)Nc3ccc4c(c3)OCO4)[C@@H](C1)O2`: 37% (active); for `Oc1cccc2nc3c(O)cccc3nc12`: 94.4% (active); for `Nc1cccc(C(=O)CC2(O)C(=O)N(CCc3ccccc3)c3ccccc32)c1` (stereo unspecified): -96.8%.
Next, `O=C(CCCn1c(=O)c2ccccc2n(Cc2ccccc2F)c1=O)NC1CCCC1`: 5.2%; `Cc1ccc(Cn2nccc2NC(=O)c2cc(-c3ccccc3)on2)cc1`: 14.1%.
`O=C(NCCc1ccccc1)c1ccc2c(=O)nc3c(-c4ccccc4F)n[nH]n3c2c1`: the inhibition is 2.58%.
The same measure for `c1ccc(CN2CCCC(c3nc(-c4cccnc4)n[nH]3)C2)cc1` (stereo unspecified): -0.172%.
`COCCN1CC[C@@H]2Oc3ccccc3S(=O)(=O)N(Cc3cccnc3)[C@H]2CC1`: the inhibition is -50.1%.
Next, `COc1ccc(-c2nc3c(c(=O)c4ccccc4n3C)c(=O)n2CCc2ccc(OC)c(OC)c2)cc1`: 33.9% (active); `Cc1cccc(N2CCN(S(=O)(=O)c3c[nH]c(-c4nnc(C)o4)c3)CC2C)c1` (stereo unspecified): 12.2%; `CC(C)C(=O)N1[C@@H](c2ccccc2)C[C@@H]2NC(=O)CCC[C@H]21`: 1.29%.
As to `O=C(NCCC(=O)N1CCC2(CC1)NCCc1[nH]cnc12)c1ccc(-c2ccccc2)cc1`, the inhibition is 34.7% (active).
For the molecule `C=C1CCC2[C@](C)(CCC[C@]2(C)C(=O)OC)[C@H]1CCc1ccoc1/C=C/C(=O)O` (stereo partly specified), the inhibition was 63.4% (active).
Next, `O=C(NCCc1ccccc1)N1CCC(n2c(=O)[nH]c3cncnc32)C1` (stereo unspecified): 5.93%; `O=C(/C=C/c1ccc(Cl)cc1)Nc1ccc2c(c1)OCCO2`: -8.51%; `Cc1cc(F)ccc1NC(=O)c1cc(C2CC2)n2nccc2n1`: -4.45%.
Next, `Cn1cc2nc(SCC(=O)NCc3ccc(Cl)cc3)n(CC3CC3)c(=O)c2n1`: 38.7% (active).
Next, `Cc1nc(C2CCN(C(=O)Cc3ccc(F)cc3)CC2)ncc1C(N)=O`: 0.65%.
With `COCCn1c(=O)[nH]c2cc(C(=O)NCc3ccc(Cl)cc3)ccc2c1=O`, the inhibition is -1.21%.
The same measure for `CCc1ccc(C(=O)N2CCN(c3nnc4ccccn34)CC2)cc1`: -1.4%; for `CCc1ccccc1NC(=O)CSc1nnc(-c2ccncc2)o1`: 54.3% (active); for `O=C(c1ccccc1)N1CCCCCC1C1CCNCC1` (stereo unspecified): -4.33%.
For `COc1ccc(NC(=O)CSc2ncccc2C(=O)N2CCC(Cc3ccccc3)CC2)cc1OC`, the inhibition is -0.608%.
The same measure for `O=C(C1COc2ccccc2O1)N1CCN(c2nc(C(F)(F)F)nc3ccccc23)CC1` (stereo unspecified): 11.8%.
Take `Cc1cccc(C2=NC3(CCN(CC(=O)Nc4ccccc4C)CC3)NC2=O)c1`: the inhibition was -2.9%.
The same measure for `Cc1c(-c2nn3c(-c4ccco4)nnc3s2)cccc1[N+](=O)[O-]`: 89.2% (active); for `c1cc(CNCc2ccc3c(c2)OCO3)ccn1`: 11%; for `CC(C)c1ccc(OCC(=O)NCc2nnnn2-c2ccc(Cl)cc2)cc1`: 4.83%.
As for `Cc1nonc1C(=O)NCC(=O)N1Cc2ccccc2OC2(CCOCC2)C1`, the inhibition was 20.5%.
As for `Nc1nc(N2CCCC2)nc2c1CCN(Cc1ccc3ncccc3c1)C2`, the inhibition is -7.44%.
The same measure for `CCc1nnsc1C(=O)N1CCOC(c2cccc(N(C)C)n2)C1` (stereo unspecified): 11.8%; for `CC(C)Nc1ncnc2c1c(C(=O)N1CCCC1)c1ccccn12`: 55.5% (active); for `Cc1cc(NC(=O)CSc2nccn2-c2ccc([N+](=O)[O-])cc2)no1`: -89.6%.
Next, `Cc1ccc(N2C(=O)CN(S(=O)(=O)c3ccccc3)CC2(C)C(=O)NCCC(C)C)cc1C` (stereo unspecified): 6.01%; `O=C(C1CCC1)N1CCCN(c2ccc([N+](=O)[O-])cn2)CC1`: -127%; `Cc1[nH]c(C)c(S(=O)(=O)NC2CC2)c1-c1nc(C2CC2)no1`: -17.3%.
In the case of `CCOC(=O)c1cc2c(ccn2C)n1CC(=O)Nc1ccc2c(c1)OCCO2`, the inhibition is 32.8% (active).
`CN1[C@@H](CCC(=O)N2CCOCC2)CNC(=O)[C@@H]2[C@H]1CCN2C1CCCCC1`: the inhibition is 2.93%.
With `O=C(Nc1cc(Cl)ccc1F)c1cnc(-c2ccccc2)nc1-c1ccncc1`, the inhibition is -14%.
With `Cc1cc(F)ccc1NC(=O)Cc1n[nH]c(Cc2ccccc2)n1`, the inhibition was 2.95%.
`CCc1cccc(C)c1NC(=O)Cn1nc2ccc(C(=O)NCc3ccccc3)cn2c1=O`: the inhibition is 74.5% (active).
The same measure for `Cc1ccc(N2C(=O)CN(S(C)(=O)=O)CC2(C)C(=O)NC2CCCCC2)c(C)c1` (stereo unspecified): 15.1%; for `Cc1ccc(CSc2nnc(/C=C/c3ccccc3)o2)cc1`: -1.95%.
Next, `O=c1c(S(=O)(=O)c2cc(F)cc(F)c2)c[nH]c2ccc(F)cc12`: 4.59%; `COC(=O)c1cc2c(ccn2C)n1CC(=O)N1CCN(Cc2ccc3c(c2)OCO3)CC1`: 22.5%; `Cc1ccc(CNC(=O)CCCn2c(=O)c3sccc3n(CC(=O)OCc3ccccc3)c2=O)cc1`: 63.4% (active).
Next, `O=C(NCc1noc(C2CCCC2)n1)C1CCCCC1`: 19.8%; `O=C(NCc1ccncc1)c1nnn(-c2ccc(F)cc2)c1-c1ccncc1`: 5.41%; `CCCNc1cc(N2CCCC(CCC(=O)N3CCC(C)CC3)C2)ncn1` (stereo unspecified): -110%.
For the molecule `CC1(C)CCC2(C(=O)O)CC[C@]3(C)C(=CC[C@@H]4[C@@]5(C)CCC(O)C(C)(C)[C@@H]5CC[C@]43C)C2C1` (stereo partly specified), the inhibition was 4.43%.
In the case of `CCc1ccccc1NS(=O)(=O)c1c(C)[nH]c(C)c1C(=O)N1CCCC1`, the inhibition was 2.16%.
As to `CC(=O)N1CCc2cc(S(=O)(=O)Nc3ccccc3N3CCN(C)CC3)ccc21`, the inhibition was -8.86%.
